DT40 TDP1 CPT: growth inhibition of DT40 Tdp1-/-;hTDP1 cells with camptothecin (screen for TDP1 inhibitors); Potency, µM (titrated, usually from 46.2 µM), actives largely listed as inhibitors; chicken DT40 Tdp1-/-;hTDP1 cells + 20 nM CPT, ATP luminescence, 48 h; 420,000 tested, 12% active; further: nearly all actives have a fitted effect of over 55% in size
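Chicken DT40 Tdp1-/- cells complemented with human TDP1, 400 cells/well, exposed to compounds plus 20 nM camptothecin for at least 48 h at 37 C; viability read as ATP content by CellTiter-Glo luminescence.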
HT1080 IDH1KD tx: kills HT-1080 cells with IDH1 knockdown; 360,000 tested, 2% active; Potency, µM (highest dose often 46.1 µM), most hits filed as cytotoxic; HT-1080 IDH1 knockdown viability, ATP luminescence, 48 h; AID 686971
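IDH1KD HT-1080 cells, 750/well, RPMI + 5% FBS; compound pinned after 2 h settling; 48 h, 37 °C; CellTiter-Glo luminescence; % activity normalised to DMSO and no-cell wells; curves fitted, classed by r2 and efficacy.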
DT40 TDP1 no CPT: qHTS for Inhibitors of human tyrosyl-DNA phosphodiesterase 1 (TDP1): qHTS in cells in absence of CPT; DT40 Tdp1-/- hTDP1 cells, no CPT, ATP luminescence, 48 h; Potency, µM (highest dose often 46.2 µM), hits mostly inhibitors; 420,000 tested, 15% active; AID 686978, 2013; further: nearly all actives have a fitted effect of over 55% in size
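Chicken DT40 Tdp1-/- cells complemented with human TDP1, screened without camptothecin (DMSO vehicle only), 400 cells/well. Compounds pin-transferred, cells incubated at 37 °C for at least 48 hr. Growth read as ATP-dependent luminescence (CellTiter-Glo, 30 min at RT).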
IL1B secr inh: inflammasome signaling inhibition, IL-1 beta readout; activity change, % at 57.5 µM; AID 743279; THP-1 LPS/ATP IL-1B secretion, AlphaLISA, 16 h; active compounds read low; 360,000 tested, 4.7% active; in the data active means activity change below about -50%; inconclusive means mostly about -30% to -49%
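Secreted IL-1B measured by AlphaLISA bead assay after 16 h compound exposure of THP-1 cells; compounds (final up to 57.5 uM) added 1 h before LPS (250 ng/mL) and ATP (1.25 mM) stimulation; lower signal means less secretion.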
HT1080-NT tox: kills 2HG-producing HT-1080-NT fibrosarcoma cells; HT-1080-NT fibrosarcoma viability, CellTiter-Glo ATP luminescence, 48 h; 360,000 tested, 1.6% active; Potency, µM (highest dose often 46.1 µM), hits mostly cytotoxic; AID 686970;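 further: NT is the 2HG producing partner of a matched IDH1 knockdown line; nearly all actives have a fitted effect of over 55% in size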
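Viability of the 2HG-overproducing fibrosarcoma line after 48 hours of compound exposure at 37 degrees C was determined by luminescence with CellTiter-Glo, and concentration-effect curves were then fitted and categorized.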
Of the large screens only hits and unclear results are named; the others gave an inactive call. Most compounds without a hit are left out; they make up all but 19% or so of the library. Unless noted, the call rests on the fitted dose curve; in most records, active means well fitted curve in the direction sought with a large enough effect; inconclusive means small, poorly fitted or top-dose-only effect, or another doubt; inactive means no such curve, though single readings can be large; an effect the other way counts as inactive or inconclusive.

CC(=O)Nc1cc2c(cc1[N+](=O)[O-])-c1ccccc1C2=NO	DT40 TDP1 CPT inconclusive, HT1080 IDH1KD tx inconclusive
COc1ccc(-c2noc(=O)n2CC(=O)N2CCC(Cc3ccccc3)CC2)cc1	DT40 TDP1 CPT inconclusive, DT40 TDP1 no CPT 23.1µM
NC(=S)N/N=C/c1c(O)c(Br)cc2oc3c(c12)CCCC3	DT40 TDP1 CPT 5.2µM, DT40 TDP1 no CPT 5.2µM
CC(=O)CC(=O)NC1CCc2ccccc21 (configuration not stated)	none
CCN(Cc1nc(-c2ccccc2)no1)C(=O)c1ccc2c(c1)OCO2	none
CCOc1ccc(C(C)=O)cc1COC(=O)c1cc([N+](=O)[O-])ccc1N1CCOCC1	DT40 TDP1 CPT 23µM, DT40 TDP1 no CPT inconclusive
Cc1ccc(C)c(NC(=O)c2cc(S(=O)(=O)N3CCc4ccccc4C3)ccc2F)c1	none (no result: HT1080 IDH1KD tx, IL1B secr inh, HT1080-NT tox)
Cc1cc(OC(=O)c2ccc(S(=O)(=O)N3CCOCC3)cc2)c([N+](=O)[O-])c(=O)[nH]1	none
Cn1cccc1/C=N\NC(=O)c1cncc(Br)c1	none (no result: IL1B secr inh)
Cc1ccccc1C(=O)Nc1ccc2c(c1)CCCN2C(=O)c1cccs1	DT40 TDP1 CPT 18.4µM, HT1080 IDH1KD tx inconclusive, DT40 TDP1 no CPT inconclusive, IL1B secr inh inconclusive, HT1080-NT tox inconclusive
Nc1ccccc1SC1CC(=O)N(c2ccc(Cl)c(Cl)c2)C1=O (configuration not stated)	DT40 TDP1 CPT 25.9µM, DT40 TDP1 no CPT 13µM, IL1B secr inh inconclusive
CC(=O)Nc1cccc(-c2ccnc3c2CC(C(=O)NCCC(F)(F)F)O3)c1 (configuration not stated)	DT40 TDP1 CPT inconclusive, HT1080 IDH1KD tx 20.6µM, DT40 TDP1 no CPT 23.1µM, HT1080-NT tox inconclusive
COc1ccc(C2C(C#N)=C(C)NC(C)=C2C#N)c(OC)c1	none
CSc1ccc(CC2C(=O)Nc3ccccc32)cc1 (configuration not stated)	DT40 TDP1 CPT inconclusive, DT40 TDP1 no CPT 21µM (no result: HT1080 IDH1KD tx, IL1B secr inh, HT1080-NT tox)
O=C(CN1CCN(C(=O)CCC(=O)N2CCC(c3ccccc3)=N2)CC1)Nc1cccc(F)c1	DT40 TDP1 CPT 16µM, DT40 TDP1 no CPT 16µM, IL1B secr inh inconclusive
CCCc1nc2c(C)cc(Br)cn2c1Cc1ccccc1C(F)(F)F	DT40 TDP1 CPT 23.1µM, HT1080 IDH1KD tx inconclusive, DT40 TDP1 no CPT 23.1µM, HT1080-NT tox inconclusive
O=C(NCCc1ccc(Cl)cc1)C1CCCN(S(=O)(=O)N2CCCCCC2)C1 (configuration not stated)	DT40 TDP1 CPT 18.4µM, DT40 TDP1 no CPT 16.4µM
Cc1nc(C(=O)Nc2ccc(Cl)cc2Cl)nn1-c1cc(OC(C)C)c(Cl)cc1Cl	DT40 TDP1 CPT inconclusive, DT40 TDP1 no CPT inconclusive
COc1cc2c(-c3ccc4cc[nH]c4c3)c(-c3ccsc3)oc(=O)c2cc1OC	DT40 TDP1 CPT 18µM, DT40 TDP1 no CPT 21µM
Clc1ccc(Cl)c(OCCCCN2CCCCC2)c1	DT40 TDP1 CPT 18µM, DT40 TDP1 no CPT inconclusive
COc1ccccc1CNC(=O)CSC(=S)N1CCCC1	none
COc1ccc(-c2ccc3c(N)c(C(=O)NC(C)C)sc3n2)cc1OC	DT40 TDP1 no CPT 16µM (no result: IL1B secr inh)
COc1cc(/C=C/C(=O)N2CCN(CC(O)COc3ccccc3)CC2)cc(OC)c1OC (configuration not stated)	DT40 TDP1 CPT inconclusive, DT40 TDP1 no CPT 21µM
Cc1c(C(=O)NC(C)c2ccncc2)oc2ccccc12 (configuration not stated)	none
S=C(NCc1ccc(Cl)cc1)Nc1ccccc1	DT40 TDP1 CPT inconclusive, DT40 TDP1 no CPT 20.6µM
N#C/C(=C/c1ccc(N2CCOCC2)c([N+](=O)[O-])c1)C(N)=O	none
Cc1ccc(NC(=O)CN2C(=O)NC3(CCCc4ccccc43)C2=O)c(Cl)c1 (configuration not stated)	DT40 TDP1 no CPT inconclusive, HT1080-NT tox inconclusive
Nc1ccc2c(c1)C(=O)c1ccc(Br)cc1-2	none
Cc1ccc(NC(=O)NC2CC(=O)N(c3ccc4c(c3)OCCO4)C2)c(C)c1 (configuration not stated)	none
CCCCCCSc1nnc(-c2cnn(-c3ccccc3)c2-n2cccc2)n1C	DT40 TDP1 CPT inconclusive, HT1080 IDH1KD tx inconclusive, DT40 TDP1 no CPT 20.6µM, HT1080-NT tox 18.4µM
O=C1CC(c2nc(-c3ccccc3)no2)CN1c1ccc2c(c1)OCCO2 (configuration not stated)	none (no result: HT1080 IDH1KD tx, IL1B secr inh, HT1080-NT tox)
Cc1ccc(OCC(=O)Nc2ccc3c(c2)C(=O)NC3=O)c(C)c1	DT40 TDP1 CPT inconclusive, DT40 TDP1 no CPT inconclusive
Cc1ccc(/C=N/Nc2cn[nH]c(=O)n2)o1	none
Cc1[nH]c2ccccc2c1C(=O)C(=O)NCc1nnnn1-c1ccc(F)cc1	none
CCc1cccc(NC(=O)Cn2c3[n+](c4ccc(C(F)(F)F)cc42)CCCCC3)c1	DT40 TDP1 CPT inconclusive, DT40 TDP1 no CPT 16.4µM, IL1B secr inh -68.3
CCc1cc2c(cc3c(=O)n(CC(=O)NCCCN(CC)CC)nc(CC)n32)s1	none
CC(C)CCNC(=O)c1ccc(NC(=O)N2CCCCc3ccccc32)cc1	none (no result: HT1080 IDH1KD tx, IL1B secr inh, HT1080-NT tox)
COC(=O)[C@@]1(Cc2ccc(F)cc2)[C@H]2c3cc(C(=O)N(C)C)n(CCO)c3C[C@H]2CN1C(=O)c1ccccc1	none
COc1ccc(CN(CCCN)c2ccc(Br)cn2)cc1	DT40 TDP1 CPT inconclusive, HT1080 IDH1KD tx inconclusive, DT40 TDP1 no CPT 11µM, HT1080-NT tox inconclusive (no result: IL1B secr inh)
O=C(NCC1Cc2cccc(-c3cccnc3)c2O1)c1ccc2cc[nH]c2c1 (configuration not stated)	DT40 TDP1 CPT 2.9µM, DT40 TDP1 no CPT 26µM (no result: HT1080 IDH1KD tx, IL1B secr inh, HT1080-NT tox)
CC(=O)OC[C@H]1O[C@@H](Sc2cccc3cccnc23)[C@H](OC(C)=O)[C@@H](OC(C)=O)[C@H]1OC(C)=O	DT40 TDP1 CPT 18µM
O=C(COC(=O)c1ccccc1OCCOc1ccccc1)Nc1ccccc1Br	none (no result: HT1080 IDH1KD tx, IL1B secr inh, HT1080-NT tox)
CN(C)c1ccc(-c2noc(C3CC(=O)N(c4ccc5c(c4)OCCO5)C3)n2)cc1 (configuration not stated)	DT40 TDP1 CPT 4.6µM, DT40 TDP1 no CPT 2.9µM (no result: HT1080 IDH1KD tx, IL1B secr inh, HT1080-NT tox)
CCc1nn(CC(=O)NCCN(CC(C)C)CC(C)C)c(=O)c2cc3sc(C)cc3n12	DT40 TDP1 CPT 14.6µM, DT40 TDP1 no CPT 20.6µM (no result: HT1080 IDH1KD tx, IL1B secr inh, HT1080-NT tox)
